This is a sample that favours compounds with a hit; in the whole collection about 4% have one here.
Caspase-1 inhib – blocks human caspase-1 allosterically or competitively | P29466 | Caspase-1 enzyme, Ac-WEHD-AFC fluorogenic rate | Potency, µM (highest dose often 57.5 µM), for the others: at the top dose activity change, negative = inhibition, hits mostly inhibitors | 75,000 compounds, 0.03% hits;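 also: plate controls were vehicle for no effect and no substrate for full effect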
TSHR agonist – TSH receptor (human) agonism | P16473 | HEK293-CNG-TSHR cells (CNG channel as cAMP sensor), membrane potential dye, cAMP | Potency, µM (highest dose often 57.1 µM), without a hit: top-dose activation, actives largely listed as activators | 73,000 compounds, 0.48% hits | AID 926; active = well fitted activation curve with a large enough effect in the main read-out, with a control signal flat, not every such curve was filed as active; inconclusive = small, poorly fitted or top-dose-only effect, or a change in a side signal; inactive = no such curve, though single readings can be large or run the other way; % of control where 0% means no effect;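 also: the control signal comes from parental cells without the receptor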
Target sequence (P16473 whole entry, looked up): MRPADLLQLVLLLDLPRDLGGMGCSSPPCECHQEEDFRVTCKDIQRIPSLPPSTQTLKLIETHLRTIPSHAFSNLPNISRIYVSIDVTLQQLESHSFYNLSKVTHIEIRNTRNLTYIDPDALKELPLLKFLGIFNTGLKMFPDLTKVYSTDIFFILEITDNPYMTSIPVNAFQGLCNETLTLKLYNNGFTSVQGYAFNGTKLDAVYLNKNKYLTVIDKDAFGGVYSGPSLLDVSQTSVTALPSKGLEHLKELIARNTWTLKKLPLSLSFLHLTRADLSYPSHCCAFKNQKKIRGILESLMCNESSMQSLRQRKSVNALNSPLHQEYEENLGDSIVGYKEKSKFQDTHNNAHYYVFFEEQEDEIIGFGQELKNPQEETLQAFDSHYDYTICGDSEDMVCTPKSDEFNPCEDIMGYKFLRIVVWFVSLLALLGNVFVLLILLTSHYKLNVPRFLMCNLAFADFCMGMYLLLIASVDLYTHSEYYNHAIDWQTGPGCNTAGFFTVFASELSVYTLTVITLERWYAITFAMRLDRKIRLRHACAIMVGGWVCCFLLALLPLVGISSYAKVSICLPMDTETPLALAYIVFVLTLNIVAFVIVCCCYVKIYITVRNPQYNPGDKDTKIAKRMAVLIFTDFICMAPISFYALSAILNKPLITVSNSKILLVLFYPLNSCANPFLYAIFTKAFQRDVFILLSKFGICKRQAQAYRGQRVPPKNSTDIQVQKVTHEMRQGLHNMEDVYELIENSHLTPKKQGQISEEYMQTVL
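cAMP rise detected as CNG-channel membrane depolarization by fluorescent dye (emission 590 nm), 30 min after compound, following 60 min dye loading containing 100 uM RO 20-1724 at room temperature. Cells: TSHR/CNG HEK 293, with parental CNG HEK 293 as control.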
GBA activity – alters purified human glucocerebrosidase activity; purified enzyme, resorufin glucoside fluorescence (screen aimed at inhibitors), 20 min; 48,000 compounds, 1.1% hits; Potency, µM; P04062; AID 360; in the data active = potency below about 15 µM; inconclusive = mostly about 16 µM to 33 µM;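 also: the screen sought inhibitors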
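Normal human glucocerebrosidase (0.2 nM final) was assayed with resorufin β-D-glucopyranoside (30 uM final) in 50mM citric acid/KH2PO4, 10mM sodium taurocholate, 0.01% tween-20, pH 5.9. Compounds were titrated; fluorescence (Ex 548, Em 600) read after 20 min at RT.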
Caspase-7 inhib – blocks human caspase-7 allosterically or competitively. recombinant caspase-7, Ac-DEVD-AFC fluorescence rate. Potency, µM (doses to about 57.5 µM), for inactives: at the highest dose activity change, negative = inhibition, hits mostly inhibitors. 75,000 compounds, 0.02% hits; active = well fitted inhibition curve with a large enough effect in the main read-out, with a control signal flat, not every such curve was filed as active; inconclusive = small, poorly fitted or top-dose-only effect, or a change in a side signal; also: % of control where 0% means no effect
PK Bst – modulators of Bacillus stearothermophilus pyruvate kinase | 51,000 compounds, 1.2% hits | Potency, µM | AID 361 | purified pyruvate kinase, luminescence ATP production; ribose 5-phosphate activator present at AC10; in the data active = potency below about 11 µM; inconclusive = mostly about 12 µM to 25 µM;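 the screen sought inhibitors and activators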;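 also: scaled between full activation by ribose 5 phosphate and full inhibition by luteolin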
HEK293 cAMP cs – counter-screen for TSHR agonists: cAMP increase in parental HEK293; parental HEK293 CNG cAMP sensor, membrane potential fluorescence; Potency, µM (titrated, usually from 57.1 µM), for the others: at the top dose activation, most hits filed as activators; 73,000 compounds, 2.5% hits; also: % of control where 0% means no effect; nearly all actives have a fitted effect of over 55% in size
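Parental HEK 293 cells stably expressing a modified CNG channel (no TSHR) report cAMP rise as membrane depolarization. Membrane potential dye with 100 uM RO 20-1724 was loaded for 60 min at room temperature, then compound added for 30 min; fluorescence read at 590 nm.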
Starred values were filed as active, the others as inactive; i = inactive; ? = inconclusive; nt = no result given; ! = not active in a repeat; [ ] = dose if it differs, or a comment. Unless noted, calls follow the shape of the dose curve; as a rule, active = well fitted curve in the direction sought with a large enough effect; inconclusive = small, poorly fitted or top-dose-only effect, or another doubt; inactive = no such curve, though single readings can be large; an effect the other way counts as inactive or inconclusive. Potency is read from the fitted curve at half-maximal effect.

SMILES | Caspase-1 inhib | TSHR agonist | GBA activity | Caspase-7 inhib | PK Bst | HEK293 cAMP cs
c1ccc(-c2nnn(CCN3CCCCC3)n2)cc1 | 1%[11.5 µM] | 1%[11.4 µM] | nt | 0%[11.5 µM] | nt | 9%[11.4 µM]
Cc1nn(C)c(C)c1S(=O)(=O)N1CCCC(C(=O)NC2CCCCCC2)C1 (stereo unspecified) | -1% | ? | nt | 0% | nt | ?
CC(=O)[C@H](CC(C)C)NC(=O)[C@@H](CC(C)C)NC(=O)[C@H](CC(C)C)NC(=O)OCc1ccccc1 | -2% | ? | nt | -4% | nt | 25µM*
O=c1c2ccccc2nnn1CSc1nnc(-c2ccc3c(c2)OCO3)o1 | 0% | nt | 8.8* | 0% | >57 | 28%
O=S(=O)(c1ccc2c(c1)OCCO2)N1CCC(n2cnc3cc(F)ccc32)CC1 | 1% | 5% | nt | 0% | >57 | 24%
O=C(Nc1ccc(F)cc1)N(Cc1ccco1)Cc1cc2cc3c(cc2[nH]c1=O)OCO3 | -10% | ? | 11* | -6% | 3.8* | 25µM*
Oc1c(C(c2ccccc2)N2CCN(Cc3ccccc3)CC2)sc2ncnn12 (stereo unspecified) | -1% | ? | nt | 0% | nt | 32µM*
CC1=C(C(=O)OCc2ccccc2)C(c2ccc(C(C)(C)C)cc2)NC(=O)N1CCCCCC(=O)O (stereo unspecified) | ? | ? | nt | -5% | nt | 20µM*
CCn1c(NC(=O)c2cccs2)nc2ccccc21 | 4% | ? | >77 | 0% | nt | 16µM*
COc1ccccc1OCC(=O)Nc1cccc(-c2nc3ccccc3o2)c1 | -2% | ? | >77 | -3% | >57 | 25µM*
Cc1nc(-n2nnc3ccccc32)c2c3c(sc2n1)CCCC3 | -3% | ? | >77 | -2% | >57 | 20µM*
Cc1cc2c(=O)n(Cc3ccco3)c(SCC(=O)N3CCCc4ccccc43)nc2s1 | -4% | ? | >77 | -4% | >57 | 32µM*
Cc1cc(NC(=O)c2cc(-c3ccncc3)nc3c(C)cccc23)no1 | 1% | ? | >77 | -6% | >57 | 32µM*
N=c1n(Cc2ccccc2)c2ccccc2n1CC(O)c1ccco1 (stereo unspecified) | -3% | 4% | >77 | -8% | >57 | 6%
COc1ccc2[nH]cc(CCNc3ncnc4ccc(-c5cccc(C#N)c5)cc34)c2c1 | -2% | ? | nt | -4% | nt | -37%
CCOC(=O)CSc1nc2cc(OC)ccc2cc1C#N | ? | 14% | >77 | -9% | >57 | 29%
CN1CCN(c2nc(C(N)=O)cc(-c3ccccc3)n2)CC1 | nt | nt | nt | nt | 11* | nt
N#CCCSC(=S)[C@H]1CCCC1=N | -5%[11.5 µM] | ? | nt | -1%[11.5 µM] | nt | ?
COc1cc(/C=N/NC(=O)c2cc(-c3ccccc3)n[nH]2)cc(OC)c1OC | -1% | -3% | nt | -1% | nt | 7%
Cc1noc(C)c1COC(=O)c1cccc(S(=O)(=O)N2CCCCCC2)c1 | -3% | ? | >77 | -1% | >57 | 20µM*
CCCC[C@@H]1C[C@H]1C(NC(=O)c1ccco1)c1ccc(Cl)cc1 (stereo partly specified) | 1% | ? | nt | -4% | nt | 16µM*
Fc1ccc(-c2cc3nc4c(c(N5CCOCC5)n3n2)CCCC4)cc1 | -4% | ? | >77 | 2%[0.00368 µM] | i | ?
O=C(c1ccc2c(c1)OCCO2)C1CCN(S(=O)(=O)c2ccc(F)cc2)CC1 | -3% | 13% | >77 | -1% | 10* | 17%
COc1ccc2nc(NCN3C(=O)c4ccccc4C3=O)sc2c1 | -10%[11.5 µM] | 4%[11.4 µM] | nt | 3%[11.5 µM] | nt | -4%[11.4 µM]
Cc1nc2ccccc2c2c1C(=O)N(CCC1=CCCCC1)C2=O | -4% | ? | 14* | -1% | >57 | ?
N#Cc1nc(-c2ccco2)oc1N1CCN(C(c2ccccc2)c2ccccc2)CC1 | -1% | 4µM* | >77 | 1% | >57 | 13%
N#Cc1nc(-c2ccco2)oc1N1CCc2ccccc2C1 | -6% | ? | >77 | -8% | i | 25µM*

Bioassay records (PubChem)
